# TDP1 block: TDP1 (human) enzyme inhibition | 350,000 tested, 0.28% active | recombinant TDP1, AlphaScreen DNA substrate cleavage | Potency, µM (doses to about 130 µM), inactives show top-dose activity change, negative = inhibition, most hits filed as inhibitors | Q9NUW8; further: potency means the concentration at half of the fitted maximal effect; on the % scale 0 is the no-effect control and ±100 the full control effect; nearly all actives have a fitted effect of over 40% in size
# Target sequence (Q9NUW8 whole entry, looked up): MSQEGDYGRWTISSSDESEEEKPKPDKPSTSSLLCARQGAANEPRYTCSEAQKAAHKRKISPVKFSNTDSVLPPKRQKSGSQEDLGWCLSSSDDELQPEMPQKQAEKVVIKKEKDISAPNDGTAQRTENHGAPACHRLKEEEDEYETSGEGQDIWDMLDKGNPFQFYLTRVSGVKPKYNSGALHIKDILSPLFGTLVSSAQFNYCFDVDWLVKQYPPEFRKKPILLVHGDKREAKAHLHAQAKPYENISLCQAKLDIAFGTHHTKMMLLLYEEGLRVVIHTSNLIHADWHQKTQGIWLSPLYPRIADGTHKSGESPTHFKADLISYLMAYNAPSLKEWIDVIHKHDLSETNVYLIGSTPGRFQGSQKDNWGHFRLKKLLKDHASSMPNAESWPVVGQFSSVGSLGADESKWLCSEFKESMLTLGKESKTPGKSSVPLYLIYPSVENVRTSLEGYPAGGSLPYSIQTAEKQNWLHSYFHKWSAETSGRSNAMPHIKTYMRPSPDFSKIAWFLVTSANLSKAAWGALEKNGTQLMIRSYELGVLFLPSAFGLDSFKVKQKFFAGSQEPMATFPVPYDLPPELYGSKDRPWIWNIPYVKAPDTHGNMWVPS
#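 E. coli-derived human Tdp1, 1 nM final. Cpd preinc 15 min RT; substrate 15 nM final, 5 min RT; AS bead mix 10 ug/ml final, 10 min RT. Signal loss = tyrosine-FITC cleavage. No-enzyme wells = max signal.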
# TDP1 cell noCPT: qHTS for Inhibitors of human tyrosyl-DNA phosphodiesterase 1 (TDP1): qHTS in cells in absence of CPT | 420,000 tested, 15% active | DT40 Tdp1-/- hTDP1 cells, no CPT, ATP luminescence, 48 h | Potency, µM (series often up to 46.2 µM), for the others: at the highest dose activity change, negative = growth inhibition, actives largely listed as inhibitors; further: potency means the concentration at half of the fitted maximal effect; on the % scale 0 is the no-effect control and ±100 the full control effect; nearly all actives have a fitted effect of over 55% in size
#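 Luminescent ATP content (CellTiter-Glo) served as the growth readout. Knockout chicken DT40 cells expressing human TDP1 were exposed to compounds without camptothecin for a minimum 48 hr at 37 °C.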
# HepG2 tox: counter-screen for TGF-b inhibitors: cytotoxicity in HepG2 cells; HepG2 CAGA-GFP viability, ATP luminescence, 18 h; Potency, µM (doses to about 46.1 µM), inactives show at the highest dose activity change, negative = cytotoxicity, most hits filed as cytotoxic; 410,000 tested, 0.76% active; AID 588856; further: potency means the concentration at half of the fitted maximal effect
#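 CellTiter-Glo luminescence gave cytotoxicity after 18 hours at 37 degrees C. The cells were HepG2 CAGA-GFP in 1% FBS DMEM, stimulated with 500 pg/mL TGF-beta after compound addition. %Activity was normalised to no-cell wells (complete cell-killing) and DMSO (no toxicity), and curves were fitted and classified.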
# DT40 TDP1 CPT: DT40-hTDP1 cell growth loss with CPT; chicken DT40 Tdp1-/-;hTDP1 cells + 20 nM CPT, ATP luminescence, 48 h; Potency, µM (titrated, usually from 46.2 µM), for inactives: top-dose activity change, negative = growth inhibition, actives largely listed as inhibitors; 420,000 tested, 12% active; AID 686979; further: potency means the concentration at half of the fitted maximal effect; on the % scale 0 is the no-effect control and ±100 the full control effect; nearly all actives have a fitted effect of over 55% in size
#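 Chicken DT40 Tdp1-/- cells stably complemented with human TDP1 were seeded at 400 cells/well in medium containing 20 nM camptothecin, exposed to pin-transferred compounds, and grown at 37 °C for at least 48 hr. Viability was read as ATP luminescence.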
# TGFb SMAD3 inh: inhibitors of TGF-b signaling; AID 588855; 410,000 tested, 1.2% active; HepG2 CAGA-GFP TGF-b/SMAD3 reporter, GFP fluorescence, 18 h; TGF-beta stimulated, 500 pg/mL final; Potency, µM (highest dose often 46.1 µM), without a hit: at the highest dose activity, negative = inhibition, most hits filed as inhibitors; further: potency means the concentration at half of the fitted maximal effect; on the % scale 0 is the no-effect control and ±100 the full control effect; nearly all actives have a fitted effect of over 65% in size
#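 HEPG2 CAGA-GFP cells (1000/well, DMEM with 1% FBS) were pre-incubated 2 h at 37 degrees C, given compound by pin tool, then stimulated with TGF-beta at 500 pg/mL final for 18 h before per-cell GFP fluorescence imaging.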
# IL-1B inflam inh: inflammasome signaling inhibition, IL-1 beta readout | THP-1 LPS/ATP IL-1B secretion, AlphaLISA, 16 h; stronger effect = lower value | activity change, % at 57.5 µM | 360,000 tested, 4.7% active; in the data active means activity change below about -50%; inconclusive means mostly about -30% to -49%; further: on the % scale 0 is the no-effect control and ±100 the full control effect
#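 THP-1 cells pretreated 1 hr with compounds (up to 57.5 uM final), then stimulated with LPS (250 ng/mL final) plus ATP (1.25 mM final); secreted IL-1B measured by AlphaLISA after 16 hr, decreased signal indicating inhibition.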
# An asterisk follows results filed as active; i = inactive; ? = inconclusive; nt = no result given; [ ] = remark or other dose. A selection: hits, their analogues and other compounds. The true share with any hit is near 19%. Unless noted, the call rests on the fitted dose curve; in most records, active means well fitted curve in the direction sought with a large enough effect; inconclusive means small, poorly fitted or top-dose-only effect, or another doubt; inactive means no such curve, though single readings can be large; an effect the other way counts as inactive or inconclusive.
SMILES,TDP1 block,TDP1 cell noCPT,HepG2 tox,DT40 TDP1 CPT,TGFb SMAD3 inh,IL-1B inflam inh
CC(C)(C)OC(=O)C1=CC[C@@H](c2ccc(Cl)c(Cl)c2)N(S(=O)(=O)c2ccc(F)cc2)[C@H]1c1cccc(F)c1,nt,14.6µM*,-25.3%,?,1.9%,2.8
CCCN1C(=O)S/C(=C\c2ccc(N3CCOCC3)o2)C1=O,?,20.6µM*,-154.3%,?,-2.6%,-98.4*
Cc1ccc(Cn2c(=O)n(-c3ccc(C)c(C)c3)c(=O)c3c(C)c(C)sc32)cc1,8.8%,?,-2.3%,?,-2.9%,nt
Cc1ccccc1OCC(=O)Nc1ccc(S(=O)(=O)N(Cc2ccccc2)c2ccccc2)cc1,-2.6%,5.8µM*,-9.2%,?,0.4%,nt
Cc1cc(N2CCN(c3cccc(C)c3C)CC2)n2nc(C)c(-c3ccc(Cl)cc3)c2n1,3.8%,0.5%,10.4%,-9.3%,13.6%,nt
COC(=O)[C@]12CCCCC=C1N(CCC1=CCCCC1)C(=O)[C@H](CC(=O)NCCCN1CCCC1=O)C2,nt,?,nt,?,nt,8.0
COc1ccccc1CNc1nc(NCc2ccc3occc3c2)c2sccc2n1,nt,20.6µM*,11.2µM*,20.6µM*,?,-99.8*
COc1ccc(CNC(=O)C2CCN(c3nc4ccccc4[nH]3)CC2)cc1OC,2.7%,-26.2%,0.9%,-15.9%,3.3%,nt
COc1cc(/C=C/C(=O)O)cc(S(=O)(=O)NNC(=O)c2cc(C)oc2C)c1OC,15.8µM*,-5.6%,10.3%,5.7%,-1.6%,1.5
O=C(NCc1ccccc1)C(C1CC1)n1c(=O)c(-c2ccco2)nc2ccccc21 (configuration not stated),nt,16.4µM*,nt,13µM*,nt,22.7
Cc1nc(-c2cccc(NC(=O)c3ccc(-n4nccc4C)cc3)c2)cs1,2.7%,20.6µM*,-30.0%,?,?,-83.8*
O=S(=O)(c1ccc(F)cc1)N1CCN(c2nc(-c3ccccc3)nc3cc(Cl)ccc23)CC1,0.0%,nt,-8.6%,nt,0.5%,nt
O=C(N/N=C/c1ccc(OC(=O)c2cccs2)cc1)c1cccc(F)c1,-13.7%,20.6µM*,0.1%,23.1µM*,-1.6%,-12.5
O=c1cnc2cnc(Nc3ccccc3)nc2n1C1CC1,nt,?,nt,-34.0%,nt,nt
CCOC(=O)c1c(N)n(-c2ccc(Cl)c(Cl)c2)c2nc3ccccc3nc12,nt,?,-16.3%,?,-5.3%,nt
CCC(C)N1C(=O)/C(=C/c2c(NCCCOC(C)C)nc3c(C)cccn3c2=O)SC1=S (configuration not stated),-2.0%,9.2µM*,0.2%,?,196.7%,-16.0
CCOc1ccc(S(=O)(=O)N2CCCC(C(=O)NCc3ccccn3)C2)cc1Cl (configuration not stated),nt,16.4µM*,-4.0%,?,0.0%,-26.1
COc1cc2nc(NCc3ccccc3Cl)n3nc(-c4cccnc4)nc3c2cc1OC,0.0%,-16.1%,-0.9%,2.6%,-15.7%,nt
COC(=O)c1ccc(Sc2nnnn2-c2ccccc2)c([N+](=O)[O-])c1,9.2%,23.1µM*,-14.6%,16.4µM*,-6.7%,-9.9
CC1CN(C(=O)/C=C/c2ccc(SC(F)F)cc2)CC(C)O1 (configuration not stated),nt,13µM*,-15.2%,?,-0.5%,-5.2
O=C(NCc1ccccc1CN1CCCC1)C1CCN(S(=O)(=O)c2ccc(F)c(F)c2)CC1,0.0%,-22.1%,-15.7%,-16.1%,-11.3%,-50.5*
Cc1cc(C)cc(OCCNC(=O)C2CCN(S(=O)(=O)c3ccccc3)CC2)c1,2.8%[56.1 µM],-3.5%,-11.1%,-25.4%,-6.7%,-15.2
CCCCN(CCCC)S(=O)(=O)c1ccc(NC(=O)c2c(-c3ccccc3)noc2C)cc1,-2.1%,29.1µM*,1.3%,20.6µM*,?,nt
COCCSc1nnc(NC(=O)c2ccc([N+](=O)[O-])cc2)s1,-1.2%,-5.1%,-11.2%,4.7%,-8.4%,-1.8
COc1ccc(C(=O)N[C@H](C(=O)OCn2nnc3ccccc3c2=O)C(C)C)cc1,11.4%,?,6.7%,?,-8.9%,22.9
SMILES,TDP1 block,TDP1 cell noCPT,HepG2 tox,DT40 TDP1 CPT,TGFb SMAD3 inh,IL-1B inflam inh
Cc1cccc(-n2ncc3c(NC4CCCCC4)ncnc32)c1,0.0%,?,-2.9%,?,-24.3%,?
CC(NC(=O)c1cc2sccc2n1Cc1ccc(F)cc1)c1ccccc1 (configuration not stated),6.4%,?,-29.3%,?,-24.8%,nt
O=C(CSc1nncs1)NCc1ccc2c(c1)OCO2,1.0%,-18.6%,0.9%,4.0%,1.0%,0.0
Cc1nc2cc(NC(=O)[C@@H]3C[C@@H](Sc4ccccn4)CN3Cc3cccc(F)c3)ccc2s1,nt,-19.3%,nt,15.5%[9.04 µM],nt,nt
Cc1cc2ccccc2n1CCNC(=O)c1ccc(Br)cc1,5.0%,20.6µM*,-17.5%,?,?,nt
O=C(O)CN1C(=O)/C(=C/c2ccc(N3CCCCC3)o2)SC1=S,50.1µM*,23.1µM*,20.0%,?,51.5%,6.5
CC(=O)N1CCOc2cc(S(=O)(=O)NCc3ccc(C)cc3)c(C)cc21,7.8%,-14.2%,-5.2%,-10.5%,-3.0%,nt
Cc1noc(C)c1C(=O)N1CCC2(CCCN(c3ccccc3)C2)CC1,nt,?,nt,5.0%,nt,nt
c1ccc(OCCNc2nc(NCC3CC3)nc3ccsc23)cc1,nt,4.61µM*,-35.7%,4.61µM*,?,?
CSc1ncc2c(n1)-c1cc(C)ccc1SC2,-5.1%,5.17µM*,-32.3%,2.59µM*,?,-12.0
CC(C)C[C@H](NC(=O)CN(C)C(=O)[C@H](Cc1ccccc1)NC(=O)[C@H](Cc1ccccc1)NC(=O)[C@H](CCC(N)=O)NC(=O)[C@H](CCC(N)=O)NC(=O)[C@@H]1CCCN1C(=O)[C@H](CCCCN)NC(=O)[C@@H]1CCCN1C(=O)[C@@H](N)CCCN=C(N)N)C(=O)N[C@@H](CCS(C)(=O)=O)C(N)=O,12.1%,nt,nt,nt,nt,nt
CCOC(=O)[C@@H]1[C@H]2COc3cc(OC)ccc3[C@@H]2N2C(=O)N(c3cccc(Cl)c3)C(=O)[C@@]12C,nt,?,-4.7%,-20.7%,-0.4%,-5.5
Cc1cccc2c(=O)cc(CSc3ccccc3NC(=O)c3cccc(Cl)c3)[nH]c12,2.7%,?,-28.0%,?,-31.9%,nt
Cc1ccnc(Nc2nc(-c3ccc(Cl)cc3)cs2)c1,nt,20.6µM*,-8.7%,?,-1.1%,4.7
COc1ccccc1CCNC(=O)Cc1c(C)c2cc(Cl)c(O)cc2oc1=O,6.1%,-29.1%,-4.1%,-27.4%,1.5%,nt
O=C(CSc1c2c(nc3cc(Cl)ccc13)CCCC2)NCCCN1CCOCC1,5.8%,?,-42.4%,?,?,-100.9*

# From PubChem BioAssay
